Tau fluor counter = counter-screen for tau fibril formation inhibitors | hit rate 0.93% among 280,000 | tau K18 P301L Alexa594 fluorescence, heparin fibrillization | Potency, µM (series often up to 57.7 µM), for the others: at the top dose activity change, negative = decrease; further: potency means the concentration at half of the fitted maximal effect; nearly all actives have a fitted effect of over 55% in size
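Human K18 P301L tau (15 uM unlabeled plus 0.24 uM Alexa 594-labeled, final) in 100 mM sodium acetate pH 7 was mixed with compound and 20 uM heparin and incubated 6 hr at 37 C.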
Sfp PPTase inh = blocks B. subtilis Sfp PPTase activity; AID 1490; Potency, µM, inactives show largest response in the series, negative = inhibition, most hits filed as inhibitors; hit rate 3.5% among 310,000; Q9F4F7; Biochemical Sfp PPTase activity, qHTS;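 further: the enzyme is Sfp with the accession as filed and its product quenches rhodamine fluorescence; potency means the concentration at half of the fitted maximal effect; 0% = enzyme reaction without inhibitor and -100% = no enzyme wells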
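Fluorescence-quenching assay: 15 nM Sfp-PPTase preincubated 15 min at room temperature with compound, then 5 uM rhodamine-CoA and 12.5 uM BHQ-2-labelled YbbR peptide added. Fluorescence (ex 525/em 598 nm) read at start and after 30 min; difference gives rate.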
Coupling enz = coupling enzyme interference in Giardia aldolase counter-screen. AID 2472. activity change, negative = inhibition, % at 58.2 µM, hits read low. coupling enzyme system counterscreen, AmpLite Red fluorescence. hit rate 0.67% among 290,000; in the data active means activity change below about -30%
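Counterscreen of the coupled detection system alone, without aldolase: glyceraldehyde-3-phosphate coupling enzymes plus AmpLite Red readout. Compounds at 57.5 uM final, 10 min RT preincubation, 20 min RT reaction, fluorescence 525/598 nm.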
Tau FP inhib = tau fibrillization inhibition (FP); P10636; K18 P301L tau heparin fibrillization, Alexa594 FP, 6 h; Potency, µM (doses to about 57.7 µM), for the others: top-dose activity, negative = inhibition, most hits filed as inhibitors; hit rate 0.39% among 280,000; AID 1468; further: potency means the concentration at half of the fitted maximal effect; nearly all actives have a fitted effect of over 55% in size
Target sequence (P10636 561-689 P618L limits assumed): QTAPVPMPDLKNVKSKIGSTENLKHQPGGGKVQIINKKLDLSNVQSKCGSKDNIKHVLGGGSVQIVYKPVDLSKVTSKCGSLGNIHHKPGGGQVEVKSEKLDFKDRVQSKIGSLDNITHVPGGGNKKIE
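Human tau K18 […] P301L fragment, 15 uM unlabeled plus 0.24 uM Alexa 594-labeled tau (final), with compound and 20 uM heparin in 100 mM sodium acetate pH 7; 6 hr at 37 C, then Alexa 594 FP read.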
Tau fibril ThT = tau fibrillization inhibition (ThT binding); P10636; recombinant tau K18 P301L (four-repeat tau fragment), heparin-induced fibrillization, ThT fluorescence; Potency, µM (titrated, usually from 57.4 µM), without a hit: at the top dose activity, negative = inhibition, actives largely listed as inhibitors; hit rate 2.1% among 270,000; AID 1460; further: potency means the concentration at half of the fitted maximal effect; nearly all actives have a fitted effect of over 55% in size
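K18 P301L tau (15 uM + 0.24 uM Alexa 594-tagged), heparin 20 uM, NaOAc pH 7, 6 h 37 C; ThT 30 uM, 1 h RT, ex 450/em 510 nm.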
An asterisk follows results filed as active; ? = inconclusive; . = not tested or not shown; [ ] = remark or other dose. Only some compounds are listed: those with a hit (about 5.2% of all), similar ones and a draw of the others. Unless noted, the call rests on the fitted dose curve; in most records, active means well fitted curve in the direction sought with a large enough effect; inconclusive means small, poorly fitted or top-dose-only effect, or another doubt; inactive means no such curve, though single readings can be large; an effect the other way counts as inactive or inconclusive. Unless noted, on the % scale 0 is the no-effect control and ±100 the full control effect.

SMILES | Tau fluor counter | Sfp PPTase inh | Coupling enz | Tau FP inhib | Tau fibril ThT
CC(C)(C)c1ccc(C(=O)N2CCNCC2)cc1 | -9% | -13% | 1 | -6% | -12%
COc1cc2ccccc2cc1C(=O)Nc1ccc2oc(-c3cccc(C)c3)nc2c1 | -18% | . | . | -9% | ?
O=[N+]([O-])c1nn(-c2ccc3c(c2)OCCO3)n(O)c1=Nc1ccccc1 | 0% | 1% | 4 | 3% | 4%
CCOc1ccc(S(=O)(=O)NCCc2csc3nc(-c4ccc(F)cc4)nn23)cc1 | -10% | . | . | -14% | -3%
CC(C)OC(=O)Cn1c(-c2ccccc2)c(-c2ccccc2)nnc1=O | . | 4% | -2 | . | .
O=C(NCc1ccc(F)cc1)C(=O)NCC(c1ccco1)S(=O)(=O)c1cccs1 (stereo unspecified) | -19% | . | . | -8% | -8%
O=C(N/N=C\C=C\c1ccco1)C1COc2ccccc2O1 (stereo unspecified) | -3% | 40µM* | -8 | -5% | .
COc1ccc(NC(=O)N2CCN(c3cc(-c4noc(C)n4)ccc3C)CC2)c(OC)c1 | -16% | . | . | 4% | -8%
Cc1nc2ccc(NC(=S)NC3CC3)cc2nc1C | 9% | 4% | -5 | 13% | 3%
Cc1nc(N2CCOCC2)c2nc(-c3ccccc3)n(C(C)CN(C)C)c2n1 (stereo unspecified) | -17% | 15% | 0 | -7% | -13%
COc1cc(-c2cccs2)cc(=O)c2c(C)oc(C)c12 | -19% | 45µM* | -8 | ? | 25µM*
O=C(/C(=C/O)N=Nc1ccccc1)c1ccco1 | -13% | -3% | 3 | 6% | 20µM*
CCOC(=O)c1sc(NC(=O)CSc2n[nH]c(-c3ccccc3)n2)c(C#N)c1C | ? | 7.1µM* | 8 | ? | ?
Cc1cc(C)cc(N=c2c([N+](=O)[O-])nn(-c3ccc4c(c3)OCCO4)n2O)c1 | ? | 14% | -6 | ? | ?
CC(C)(c1ccccc1)c1ccc(OCCCN2CCNCC2)cc1 | -1% | 40µM* | 2 | 8% | ?
COc1ccc(/C=N/Nc2cc(N(C)C)nc(N(C)C)n2)cc1 | ? | -16% | -42* | 9% | ?
CCC(c1nnnn1CC1CCCO1)N(CCN1CCOCC1)Cc1cc2cc(C)ccc2[nH]c1=O (stereo unspecified) | -13% | 45µM* | -5 | ? | ?
CCCCC[n+]1ccn(-c2nc3ccccc3nc2[N-]S(=O)(=O)c2ccc(C)cc2)c1 | -13% | 56µM* | . | -8% | -9%
CC1(C)Cc2c(C#N)c(NC3CCCCC3)nc(-c3ccco3)c2CO1 | -4% | 3.5µM* | -30* | -8% | ?
C/C(=N\Nc1ccc([N+](=O)[O-])cc1)c1ccc(-n2nncc2C)cc1 | 16µM*[quencher] | -1% | 0 | ? | 7.1µM*
COc1ccc(OC)c(-n2c(-c3cccc(O)c3)n[nH]c2=S)c1 | 2% | 25µM* | -1 | -4% | 2%
CCc1c(C(C)S(=O)(=O)c2ccc(C)cc2)[nH]c(=O)n1-c1ccc(C)cc1 (stereo unspecified) | -15% | 56µM* | 2 | -3% | ?
CCOC(=O)c1c(C)oc2ncnc(N3CCN(c4ccccc4OC)CC3)c12 | -17% | . | . | -10% | -14%
COc1cc(/C=C2/C(=O)NN(c3cccc(C)c3)C2=O)cc([N+](=O)[O-])c1O | -18% | 12% | -1 | 0% | 14µM*
Cc1ccc(NC(=O)C(Cc2ccccc2)n2cccc2)cc1C (stereo unspecified) | ? | . | . | -8% | -15%
SMILES | Tau fluor counter | Sfp PPTase inh | Coupling enz | Tau FP inhib | Tau fibril ThT
CO[C@H]1COC(=O)[C@H](C)NC(=O)C/C=C\[C@@H](C)[C@@H](NS(=O)(=O)c2ccc(C)cc2)COC(=O)C/C=C\[C@@H]1C | -16%[11.6 µM] | 11% | 1 | 0%[11.6 µM] | -14%[11.5 µM]
CCCCOc1ccccc1CC1C(=O)Nc2ccc(Br)cc21 (stereo unspecified) | ? | . | . | -8% | ?
Cc1ccc(C)c(CNC(=O)c2ccc3c(c2)nc2n3CCC(C)C2)c1 (stereo unspecified) | -3% | . | . | -3% | -6%
O=C(/C=C/c1ccco1)NC(=S)Nc1cccc([N+](=O)[O-])c1 | 0% | 32µM* | -1 | 10% | 1%
CCOc1cc(/C=C2\C(=O)N(c3ccc(C(N)=O)cc3)N=C2C)ccc1OC(=O)c1cccs1 | ? | 56µM* | 2 | ? | ?
CCOc1ccc2nc(NC(=O)c3ccoc3C)sc2c1 | -22% | 89µM* | -7 | 9% | -13%
Cc1ccc(NC(=O)CSc2nc3ccccc3n2CC(=O)N2CCC(C)CC2)cc1C | -19% | . | . | 2% | -11%
CCN(CC)CCOC(=O)c1ccc(N/C=C(/C#N)c2nc(-c3ccc4c(c3)OCO4)cs2)cc1 | ? | 20µM* | 0 | -12% | ?
O=C(O)/C=C/C(=O)Nc1ccccc1-c1ccccc1NC(=O)/C=C/C(=O)O | -16% | 7.9µM* | 1 | ? | ?
Cc1ccc2c(c1)NC(=O)C(CC(=O)NCCCN1CCc3ccccc3C1)O2 (stereo unspecified) | -11% | 50µM* | 0 | -8% | ?
O=C(CSc1nnc(Cn2c(=O)sc3ccccc32)n1-c1ccccc1)N1CCOCC1 | -13% | 56µM* | -2 | -13% | -20%
COC(=O)c1ccc(N=Nc2ccccc2)cc1 | -10% | 11% | 2 | -1% | 14µM*
CSc1nnc2c3cc(C)ccc3n(Cc3ccccc3)c2n1 | -4% | 56µM* | -2 | 0% | ?
COc1cnc(-c2ccccn2)nc1Sc1ccccc1Cl | -20% | -25% | -2 | -9% | ?
CN(c1ccccc1)c1ccc(/C=C/[N+](=O)[O-])cc1 | -18% | 18µM* | -5 | 1% | -14%
CCCN(CCC)CCCNC(=O)Cn1ncn2c(cc3sc(CC)cc32)c1=O | 15% | . | . | 4% | 15%
CSc1cccc(NC(=O)CC(c2cccs2)N2Cc3ccccc3C2=O)c1 (stereo unspecified) | ? | . | . | ? | 11%
COc1ccc(NC(=O)c2ccccc2NS(=O)(=O)c2ccc(C)cc2)c([N+](=O)[O-])c1 | ? | 10% | 6 | 8% | ?
COC(=O)C1=C(C(=O)OC)SC(=C2C(=S)C(C)(C)N(C(=O)CC(C)C)c3ccccc32)S1 | ? | ? | 4 | ? | 1.1µM*
C/C=C\C=C/C(=O)Nc1cccc(C2=NOC3(C2)C[C@@H](C(N)=O)N(C(=O)[C@H]2CCC(=O)N2)C3)c1 (stereo partly specified) | -2% | 35µM* | 2 | -4% | 1%
Cc1ccc(Cl)cc1-n1ncc2c(N3CCN(Cc4ccccc4)CC3)ncnc21 | -14% | . | . | ? | -12%

Screening results from PubChem BioAssay.
